The subject of assay [1] is WNK4. Conditions: concentration: 1 μM, replicates: in singlicate; n = 1.
In assay [2] the test system is T1, YANK1.
T1 construct: gene STK32A
Conditions: concentration: 1 μM, replicates: in singlicate, n = 1.

In assay [3] the test system is T2, YANK2.
T2 construct: gene STK32B
Conditions: concentration: 1 μM, replicates: in singlicate, n = 1.

The test system of assay [4] is T3, YANK3.
T3 construct: gene STK32C
Conditions: concentration: 1 μM, replicates: in singlicate, n = 1.

The subject of assay [5] is T4, YES.
T4 construct: gene YES1
The following applies: concentration: 1 μM, replicates: in singlicate; n = 1.

Assay [6] deals with T5, YSK1.
T5 construct: gene STK25
Conditions: concentration: 1 μM, replicates: in singlicate; n = 1.

In assay [7] the test system is T6, YSK4.
T6 construct: gene MAP3K19
The following applies: concentration: 1 μM, replicates: in singlicate, n = 1.

Assay [8] has as its system ZAK. Conditions: concentration: 1 μM, replicates: in singlicate, n = 1.
In assay [9] the test system is ZAP70. Conditions: concentration: 1 μM, replicates: in singlicate, n = 1.
In assay [10] the test system is T7, p38-alpha.
T7 construct: gene MAPK14
The following applies: concentration: 1 μM, replicates: in singlicate, n = 1.

Assay [11] deals with T8, p38-beta.
T8 construct: gene MAPK11
The following applies: concentration: 1 μM, replicates: in singlicate, n = 1.

Assay [12] concerns p38-delta. The following applies: concentration: 1 μM, replicates: in singlicate, n = 1.
For assay [13], the system named is T9, p38-gamma.
T9 construct: gene MAPK12
The following applies: concentration: 1 μM, replicates: in singlicate, n = 1.

SMILES strings stand for the structures. Several values for one entry are separate records, joined by “and”; a condition that tells them apart may be missing. Equal entries are not always repeated. Where two headings read alike, the source gives them in different places.

This note sets out measurements from paper PMC5540273 (PLoS ONE, 2017).
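Further: KINOMEscan kinase panel screen.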

`NC(=O)c1sc(-n2cnc3ccccc32)cc1OCc1ccccc1F` [GSK1024306]: the “%Inh” value in assay [1], in assay [2], in [3], in assay [4], in [5] and in assay [6] was 0% in each case. In addition, the “%Inh” value in assay [7] was 2%; in assay [8], 0%; in [9], 0%; in [10], 93.4%; in assay [11], 1%; in [12], 0%. For the same compound, the “%Inh” value in assay [13] is on record as 0%.

Consider `O=c1cc(N2CCOCC2)nc2n(Cc3cccc(Cl)c3)ccn12` [GSK2296823], for which the “%Inh” value worked out at 0% in [1]; 0% in [2]; 0% in assay [3]; 18% in assay [4]; 23% in [5]; 10% in assay [6]. For the same compound, the “%Inh” value was 19% in assay [7]; 0% in assay [8]; 0% in [9]; 0% in [10]; 0% in assay [11]; 38% in assay [12]. In addition, the “%Inh” value in assay [13] is 56%.

On to `COc1ccc(Nc2nccc(N3CCC(NC(=O)c4cccc(NC(C)=O)c4)C3)n2)cc1` (centres unmarked) [GSK1379732], for which the “%Inh” value is 100% in [1]; 22% in [2]; 0% in assay [3]; 20% in [4]; 0% in assay [5]; 11% in assay [6]. The “%Inh” value came to 5% in [7]; 10% in [8]; 0% in assay [9]; 30% in [10]; 0% in [11]; 22% in assay [12]. Also, the “%Inh” value in assay [13] was 7%.

Turning to `CN1CCC(n2cnc(-c3ccc(F)cc3)c2-c2ccnc(NC3CCNCC3)n2)CC1` [SB-229482], the “%Inh” value in assay [1] came to 0%; in assay [2], 0%; in assay [3], 2%; in [4], 1%; in assay [5], 0%; in assay [6] it was 0%. Further, the “%Inh” value in [7] is 0%; in [8], 4%; in [9], 0%; in assay [10], 89%; in assay [11], 23%; in assay [12], 38%. For the same compound, in [13], the “%Inh” value is listed as 38%.

With `Cn1ccc2ncnc(Oc3ccc(NC(=O)Nc4cccnc4)c(Cl)c3)c21`, the “%Inh” value in assay [1] was 0%; in assay [2], 0%; in [3] it was 13%; in [4] it was 7%; in assay [5] it was 0%; in [6], 0%. In addition, the “%Inh” value in assay [7] is 0%; in [8], 3%; in assay [9] it was 0%; in assay [10], 14%; in assay [11] it was 0%; in assay [12] it was 0%. Also, the “%Inh” value in assay [13] was 21%.

Regarding `Nc1nc(-c2cccnc2)c(-c2ccnc3ccccc23)s1` [GW684083], the “%Inh” value amounted to 39% in [1]; 20% in assay [2]; 18% in assay [3]; 0% in assay [4]; 18% in assay [5]; 0% in assay [6]. Besides, the “%Inh” value in [7] was 60%; in assay [8], 78%; in [9] it was 0%; in [10] it was 40%; in assay [11] it was 0%; in assay [12] it was 27%. For the same compound, in assay [13], the “%Inh” value is reported as 0%.

For the compound `CS(=O)(=O)CCNCc1ccc(-c2ccc3ncnc(Nc4ccc(OCc5ccccc5)c(Cl)c4)c3c2)o1.Cl` [GW574783], the “%Inh” value in [1] was 22%; in assay [2], 0%; in assay [3], 24%; in assay [4], 8%; in assay [5] it was 1%; in [6], 0%. Moreover, the “%Inh” value is on record as 2% in [7]; 0% in assay [8]; 0% in [9]; 0% in assay [10]; 0% in assay [11]; 21% in assay [12]. In addition, the “%Inh” value in assay [13] turned out to be 0%.

`O=C(c1ccc(-c2cc(-c3c[nH]nc3-c3ccccn3)ccn2)cc1)N1CCCC1` [GW792479]: the “%Inh” value worked out at 14% in assay [1]; 0% in assay [2]; 13% in assay [3]; 0% in assay [4]; 0% in assay [5]; 0% in assay [6]. The “%Inh” value came out at 0% in [7]; 28% in [8]; 2% in assay [9]; 7% in assay [10]; 20% in assay [11]; 0% in assay [12]. Further, the “%Inh” value in [13] is 66%.

Regarding `CCc1nc(-c2cccc(N(C)S(=O)(=O)c3ccccc3)c2)c(-c2ccnc(Nc3ccc(N4CCN(C(C)=O)CC4)nc3)n2)s1` [GSK1645895], the “%Inh” value in assay [1] came to 0%; in assay [2] it was 5%; in assay [3] it was 18%; in assay [4] it was 11%; in assay [5], 33%; in assay [6], 26%. The “%Inh” value in assay [7] worked out at 29%; in [8], 83%; in assay [9], 0%; in assay [10], 60%; in assay [11], 0%; in [12], 7%. Moreover, in [13], the “%Inh” value is given as 0%.

With `Cc1ccc(O)cc1Nc1cc(C(F)(F)F)nc2ccc(-c3ccncc3)cc12` [GW630823], the “%Inh” value in assay [1] came to 0%; in assay [2], 0%; in assay [3], 0%; in assay [4] it was 0%; in assay [5] it was 23%; in assay [6], 0%. Besides, the “%Inh” value is reported as 0% in assay [7]; 10% in assay [8]; 0% in assay [9]; 8% in assay [10]; 0% in [11]; 7% in assay [12]. The “%Inh” value in [13] stood at 31%.

In the case of `C[C@@H]1CCN(C(=O)CO)C[C@@H]1N(C)c1ncnc2[nH]ccc12`, the “%Inh” value in [1] came to 0%; in [2], 19%; in assay [3], 0%; in assay [4], 0%; in assay [5], 0%; in assay [6] it was 0%. Further, the “%Inh” value was 7% in assay [7]; 7% in [8]; 0% in [9]; 5% in assay [10]; 5% in assay [11]; 13% in assay [12]. Moreover, the “%Inh” value in [13] was 1%.

For `Nc1nc(-c2ccc3c(N)n[nH]c3c2)cc(N2CCCCC2)n1` [GSK2228768], the “%Inh” value in assay [1] came to 0%; in assay [2], 0%; in assay [3], 0%; in assay [4], 0%; in [5] it was 0%; in assay [6] it was 1%. For the same compound, the “%Inh” value in assay [7] is on record as 0%; in assay [8] it was 0%; in assay [9], 0%; in assay [10], 0%; in assay [11], 0%; in assay [12], 19%. For the same compound, in [13], the “%Inh” value was found to be 0%.

For `COc1ccc(-c2nc3n(c2-c2ccncc2)CCC3)cc1` [SKF-104493], the “%Inh” value was 17% in assay [1]; 0% and 10% in assay [2] (1 µM); 13% and 0% in assay [3] (1 µM); 0% and 4% in assay [4] (1 µM); 0% in [5]; 0% in [6]. For the same compound, the “%Inh” value was 0% and 100% in [7] (1 µM); 0% and 8% in [8] (1 µM); 0% and 8% in assay [9] (1 µM); 80% and 97.8% in assay [10] (1 µM); 33% and 40% in assay [11] (1 µM); 5% and 43% in assay [12] (1 µM). Besides, the “%Inh” value in [13] (1 µM) was 21% and 8%.

On to `CC(=O)Nc1n[nH]c2ncc(-c3ccccc3)cc12` [SB-548492], for which the “%Inh” value in assay [1] is recorded as 30%; in assay [2] it was 0%; in assay [3], 0%; in assay [4] it was 0%; in assay [5], 0%; in [6], 0%. Also, the “%Inh” value in assay [7] was found to be 31%; in [8], 31%; in assay [9], 0%; in assay [10] it was 4%; in assay [11] it was 11%; in assay [12], 3%. Also, the “%Inh” value in assay [13] is 20%.
